{
  "source": "PubChem BioAssay AID2766",
  "about": "(Sanford-Burnham Center for Chemical Genomics, 2010)",
  "note": "This is one part of the list. Values without a mark were called inactive. Active and inactive are the calls of the source. Cut-off read from the data, not from the text of the source: active = inhibition above about 50%; inactive = the rest.",
  "data": [
    {"molecular_target": "Apelin receptor (Homo sapiens) (UniProt P35414)", "sequence (P35414 whole entry, looked up)": "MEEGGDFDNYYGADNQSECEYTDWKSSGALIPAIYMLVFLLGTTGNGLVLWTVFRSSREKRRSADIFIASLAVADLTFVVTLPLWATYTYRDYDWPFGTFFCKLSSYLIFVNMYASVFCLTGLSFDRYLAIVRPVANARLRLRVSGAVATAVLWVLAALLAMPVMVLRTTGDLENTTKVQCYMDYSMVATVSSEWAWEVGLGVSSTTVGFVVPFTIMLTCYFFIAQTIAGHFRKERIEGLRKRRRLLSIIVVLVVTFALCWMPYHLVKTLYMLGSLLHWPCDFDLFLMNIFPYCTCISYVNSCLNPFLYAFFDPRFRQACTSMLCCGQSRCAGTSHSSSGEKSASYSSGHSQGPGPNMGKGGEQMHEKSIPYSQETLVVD", "experiment": "APJ antagonists blocking beta-arrestin recruitment, confirmation, cell-based, luminescence, single concentration, uHTS hits (AID 2766)", "settings": "antagonist mode, at 20 µM, hits give high values", "values": [
      {"smiles": "COc1ccc(CS(=O)/C(Cl)=C(/Cl)C(=O)Nc2ccc(OC)nc2)cc1", "note": "(centres undefined)", "inhibition": "100% (active)"},
      {"smiles": "COc1ccc(NC(=O)/C(Cl)=C(/Cl)S(=O)Cc2ccc(C)cc2)cn1", "note": "(centres undefined)", "inhibition": "106% (active)"},
      {"smiles": "COc1cc(/C=C2/SC(=S)N(Cc3ccccc3)C2=O)cc(OC)c1O", "inhibition": "94.7% (active)"},
      {"smiles": "O=[N+]([O-])c1c(NCCO)cc(Sc2nc3ccccc3s2)c2nonc12", "inhibition": "105% (active)"},
      {"smiles": "CC(=O)C1=C(O)C(=O)N(c2ccc(S(N)(=O)=O)cc2)C1c1ccccc1F", "note": "(centres undefined)", "inhibition": "43.9%"},
      {"smiles": "CN(C)S(=O)(=O)c1cccc(NC(=S)N/N=C/C(=O)c2ccccc2)c1", "inhibition": "52.4% (active)"},
      {"smiles": "CCOC(=O)c1cnc(Nc2nc3ccccc3o2)nc1CSC(=S)N1CCCCC1", "inhibition": "-22.6%"},
      {"smiles": "COc1cccc2sc(Nc3nc(C)c(C(C)=O)s3)nc12", "inhibition": "94% (active)"},
      {"smiles": "O=c1ccc2c(-c3ccccc3S(=O)(=O)O)c3ccc(O)c(O)c3oc-2c1O", "inhibition": "69.9% (active)"},
      {"smiles": "CC(=O)/C(=N\\Nc1ccc(Cl)cc1Cl)Sc1cccc2cccnc12", "inhibition": "78% (active)"},
      {"smiles": "COc1cc(NS(=O)(=O)c2ccc3ccccc3c2)c2ncccc2c1", "inhibition": "-7.35%"},
      {"smiles": "COc1cc(/C=C(\\C#N)c2nc3c(s2)CC(C)CC3)ccc1O", "note": "(centres undefined)", "inhibition": "44.7%"},
      {"smiles": "CCc1ccc2c(c1)C1(NN=C(c3ccccc3)S1)C(=O)N2", "note": "(centres undefined)", "inhibition": "42.9%"},
      {"smiles": "O=C1Nc2ccc(Br)cc2/C1=N/N=C/C1=C(N2CCOCC2)C(=C\\c2ccccc2)/CC1", "inhibition": "75.1% (active)"},
      {"smiles": "CC(CN1CCOCC1)OC(=O)c1ccc(C(C)(C)C)cc1", "note": "(centres undefined)", "inhibition": "26.5%"},
      {"smiles": "CN1/C(=c2/s/c(=C3/C(=O)N(c4ccccc4)NC3=Nc3ccccc3)n(C)c2=O)C(C)(C)c2ccccc21", "inhibition": "55.3% (active)"},
      {"smiles": "Cc1cccc2cc3c(N)c(C(=O)N4CCCc5ccccc54)sc3nc12", "inhibition": "47.9%"},
      {"smiles": "Oc1ccc(N=Nc2nccs2)c(O)c1", "inhibition": "79.8% (active)"},
      {"smiles": "O=C(CCc1nc2ccccc2c(=O)[nH]1)OCC(=O)c1cccc(Cl)c1", "inhibition": "37.2%"},
      {"smiles": "Cc1cc(/C=N/Nc2ccc([N+](=O)[O-])cn2)c(C)n1-c1cccc(C(=O)O)c1", "inhibition": "75.3% (active)"},
      {"smiles": "CSCCC(NC(=O)COc1ccccc1)C(=O)OCC(=O)c1cc2ccccc2o1", "note": "(centres undefined)", "inhibition": "87.8% (active)"},
      {"smiles": "CC(=O)Nc1ccc(NC(=O)c2sc3nc4c(c(-c5ccc(C)cc5)c3c2N)CCC4)cc1", "inhibition": "5.53%"},
      {"smiles": "S=C(NNC(=S)NC1CC2CCC1C2)NC1CC2C=CC1C2", "note": "(centres undefined)", "inhibition": "49.1%"},
      {"smiles": "Cc1csc(NC(=S)Nc2cccc(Cl)c2)n1", "inhibition": "55.8% (active)"},
      {"smiles": "CC1CC2=C(CC1/C=N/NC(N)=S)C(C)(C)CCC2", "note": "(centres undefined)", "inhibition": "103% (active)"},
      {"smiles": "COc1cc(/C=N\\NC(=O)CNC(=O)c2cccc([N+](=O)[O-])c2)ccc1O", "inhibition": "2.71%"},
      {"smiles": "O=C1Nc2ccc([N+](=O)[O-])cc2C1=Nc1cccc(CO)c1", "inhibition": "72.5% (active)"},
      {"smiles": "Cc1cccc(-n2c(O)c(C=Nc3ccccc3N)c(=O)[nH]c2=O)c1", "inhibition": "8.93%"},
      {"smiles": "COC(=O)c1ccc(NCC(=O)c2ccccc2)cc1", "inhibition": "63.5% (active)"},
      {"smiles": "O=C(CCl)NNc1cccc(Cl)n1", "inhibition": "145% (active)"},
      {"smiles": "O=[N+]([O-])c1ccccc1S(=O)(=O)Nc1cccc2cccnc12", "inhibition": "4.57%"},
      {"smiles": "O=C(CSc1cccc2cccnc12)N/N=C/c1cccnc1", "inhibition": "43.5%"},
      {"smiles": "O=[N+]([O-])c1cc(Cl)cc(/C=N/NC(=S)Nc2cc(S(=O)(=O)N3CCOCC3)ccc2Cl)c1O", "inhibition": "62.4% (active)"},
      {"smiles": "CC(C)OC(=O)CN1C(=O)C(=O)c2ccccc21", "inhibition": "158% (active)"}
    ]}
  ]
}
